# Only some compounds are listed: those with a hit (about 11% of all), similar ones and a draw of the others.
# Pf growth 96h – P. falciparum growth inhibition at 96 hour, primary screen for plastid delayed-death inhibitors. P. falciparum luciferase reporter growth, 96 h. Potency, µM (highest dose often 28.7 µM), hits mostly inhibitors. 320,000 compounds, 6.9% hits. AID 504834
#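 Readout is luminescence from an integrated firefly luciferase in P. falciparum. Red cells, 2% hematocrit and 0.05% parasitemia final, were cultured with compound through two parasite generations (96 hours) at 37 C, 5% CO2.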
# HCV inh – blocks hepatitis C virus; Huh7.5.1 HCVcc-Cre infection, luciferase reporter, 44 h; Potency, µM (highest dose often 41.8 µM), actives largely listed as inhibitors; 340,000 compounds, 3.4% hits; AID 651820
#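 Infectious HCV cell culture screen: compound-treated cells (1,000/well, pre-plated 4 h) are infected with HCVcc-Cre at roughly 0.5 moi and grown 44 h. Infection is quantified by luciferase signal after 15 min substrate incubation at room temperature.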
# NS1 function inh – influenza NS1 inhibition. Potency, µM (top dose mostly 46.1 µM). 270,000 compounds, 0.4% hits; calls by dose curve; further: actives are rising curves; nearly all actives have a fitted effect of over 50% in size
#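 A cell-based growth assay was used: compounds that relieve NS1-induced slow growth of budding yeast raise OD600. Assay medium was yeast nitrogen base with ammonium sulphate and -URA supplement, pH 6.0, with 2% galactose.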
# VACV mCherry inh – inhibitors of vaccinia virus infection (mCherry reporter signal). Potency, µM (series often up to 36.5 µM), usual class: inhibitors. AID 720579. 310,000 compounds, 0.63% hits. Vaccinia virus mCherry reporter infection, fluorescence; calls by dose curve; tested in A549 cells; further: nearly all actives have a fitted effect of over 35% in size
# VACV Venus inh – inhibitors of vaccinia virus (Venus reporter). Potency, µM (series often up to 36.5 µM), actives largely listed as inhibitors. 330,000 compounds, 0.46% hits. Vaccinia virus Venus reporter expression, fluorescence; calls by dose curve; tested in A549 cells; further: nearly all actives have a fitted effect of over 30% in size
# Pf growth 48h – inhibits P. falciparum growth in the first generation, 48 h; P. falciparum luciferase growth in erythrocytes, 48 h; Potency, µM (highest dose often 28.7 µM), most hits filed as inhibitors; 310,000 compounds, 5.9% hits
#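 Growth was read as firefly luciferase luminescence after a 48 h, 37 C, 5% CO2 exposure of compounds to reporter-bearing P. falciparum cultures (0.1% parasitemia, 2% hematocrit final) in Albumax-supplemented RPMI 1640.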
# Numbers stand for hits; i = inactive; ? = inconclusive; nt = not tested or not shown; [ ] = another dose, or the depositor's remark. Unless noted, the call rests on the fitted dose curve; in most records, active means well fitted inhibition curve with a large enough effect; inconclusive means small, poorly fitted or top-dose-only effect, or another doubt; inactive means no such curve, though single readings can be large or run the other way.
SMILES,Pf growth 96h,HCV inh,NS1 function inh,VACV mCherry inh,VACV Venus inh,Pf growth 48h
C#CCN(C[C@@H]1[C@@H](OC(=O)NCc2ccco2)[C@@H](OC(=O)NCc2ccco2)Cn2c(=O)n(CCCCCC)c(=O)n21)S(=O)(=O)c1ccc(C)cc1,nt,nt,nt,i,i,nt
N#Cc1c(/N=C/c2ccc(Br)s2)sc2c1CCC2,i,i,i,i,i,i
C[C@]12CCC3C(CCC4=CC(O)CC[C@@]43/C=N/O)C1(O)CCC2C1=CC(=O)OC1 (stereo partly specified),i,2.2µM,i,?,0.32µM,i
Cc1cc(=O)[nH]c(SCC(=O)Nc2ccc(Br)cc2)c1C#N,14.7µM,i,i,?,i,nt
COc1cc2c(cc1OC)CN(C(=O)/C=C/c1cc(OC)c(OC)c(OC)c1)CC2,4.65µM,?,i,i,i,2.62µM
CC(C)(C)c1csc(NNC(=O)c2ccc(Br)cc2)n1,?,?,nt,?,?,2.94µM
COCCn1c(=NC(=O)c2ccc(S(=O)(=O)N3CCc4ccccc4C3)cc2)sc2cc(S(N)(=O)=O)ccc21,7.4µM,i,i,i,i,?
COc1cccc(/C=N/Nc2nc(Nc3ccc([N+](=O)[O-])cc3)nc(N3CCCC3)n2)c1O,i,?,nt,3.98µM,i,?
CN(C)CCCN1CC(C(=O)O)CC1=O (stereo unspecified),i,i,i,i,i,i
Cc1ccc2[nH]c3c(c2c1)CCCC3C(N)=O (stereo unspecified),i,i,i,i,i,i
COc1ccc(C(=O)Nc2nnc(SCC(=O)NCC3CCCO3)s2)cc1OC (stereo unspecified),i,nt,i,i,i,i
CC(C)c1ccc2c(c1)C(N1CCNCC1)Cc1ccc(F)cc1S2 (stereo unspecified),nt,?,nt,11µM,?,nt
COc1ccccc1N1CCN(C(=O)c2cc3c(C)nc4ccccc4c3o2)CC1,i,6.3µM,i,?,?,?
CN(C)C(Cc1ccccc1)C(=O)c1ccc(-c2ccccc2)cc1 (stereo unspecified),?,i,i,nt,nt,nt
Cc1ccc(NC(=S)NC2CCN(Cc3ccccc3)CC2)cc1,?,?,i,i,i,?
COc1cc(-c2nc(-c3ccccc3)c(-c3cccs3)[nH]2)cc(OC)c1O,1.9µM,10µM,i,nt,nt,nt
Cc1ccc(C)c(NS(=O)(=O)c2ccc3oc(=O)c4ncn(C)c4c3c2)c1,nt,nt,nt,i,i,nt
CCN(CC)CCNC(=O)c1ccc(NC(=O)/C=C/c2cc(OC)c(OC)c(OC)c2)cc1,?,i,nt,i,i,5.2µM
Cn1c(=O)c2c([nH]c(OCc3ccc(Cl)cc3Cl)[n+]2Cc2ccc(F)cc2)n(C)c1=O,?,i,i,nt,nt,?
COc1ccc(-c2cccc(NC(=O)c3ccc4c(c3)OCO4)c2)nn1,?,15.8µM,nt,i,i,i
O=C1C=CC2(C=C1)O[C@H](Cc1ccccc1)[C@@H](Cc1ccccc1)O2,nt,2.51µM,nt,10µM,22.4µM,nt
Cc1nn(Cc2ccc(Cl)cc2)c(C)c1NC(=O)c1cc(C(C)C)on1,i,11µM,i,i,i,i
Cc1ccc(-c2cc3ccccc3nc2N2CCOCC2)cc1,i,10µM,nt,i,i,i
CCCCN(CCCC)CCNC(=O)c1cn(C)c2ccc(S(=O)(=O)N3CCCC3)cc2c1=O,11.7µM,i,i,i,i,i
O=C(CSCc1ccc(Cl)cc1)NCc1ccc2c(c1)OCO2,i,i,i,i,i,i
SMILES,Pf growth 96h,HCV inh,NS1 function inh,VACV mCherry inh,VACV Venus inh,Pf growth 48h
COc1cccc(CNC(=O)Nc2cccs2)c1,?,i,i,nt,i,i
Cc1ccc2nc(-c3ccc(NC(=S)NCC(C)(C)CN(C)C)cc3)sc2c1,nt,2.2µM,nt,nt,nt,nt
CC(C)C12CN3CC(C(C)C)(CN(C1)C3c1ccc([N+](=O)[O-])o1)C2=O (stereo unspecified),i,i,i,i,i,2.1µM
Cc1nnsc1NC(=O)OCc1ccc(Cl)cc1Cl,i,i,i,nt,i,i
N#CC1=C(N)Oc2cc3ccccc3cc2C1c1cccnc1 (stereo unspecified),?,?,i,?,?,?
CCOc1ccc(Cl)cc1CSc1n[nH]c(CC)n1,i,11.2µM,i,nt,nt,?
COc1ccc(NC(=O)C2C3C=CC4(O3)C2C(=O)N(CCN2CCCCC2C)C4C(=O)NC2CCCC(C)C2C)cc1 (stereo unspecified),?,?,i,i,i,i
COc1cc(CCN2C(=O)N[C@@H](c3cccc(C(F)(F)F)c3)C(C(C)=O)=C2C)cc(OC)c1OC,10.4µM,?,i,nt,nt,13.1µM
CC(C)Cn1nc(C(=O)Nc2cccc(S(=O)(=O)N3CCCC3)c2)c2ccccc2c1=O,9.3µM,?,nt,?,i,12µM
Cc1cccc(OCC(=O)NC2CCCC2)c1,?,i,i,i,i,i
Cc1csc(SC(C)C(=O)Nc2ccc(Cl)cn2)n1 (stereo unspecified),i,i,i,i,i,i
FC(F)(F)c1cccc(/C=N/NC(=S)NC2CCCCC2)c1,?,i,nt,i,i,?
N#C/C(=C\c1c(F)cccc1Cl)C(=O)NC1CC1,13.1µM,i,i,i,i,i
COc1ccc(/C=C(\NC(=O)c2ccccc2)C(=O)OCC2CCCN3CCCCC23)cc1OC (stereo unspecified),i,i,nt,i,i,i
CCc1ccccc1-n1ncc(C(=O)Nc2ccccc2OC)c1C,13µM,i,i,i,i,12µM
CC1(C(=O)NS(=O)(=O)c2cccc(F)c2)CCN1C(=O)Cc1ccc(-c2ccccc2)cc1 (stereo unspecified),nt,nt,nt,i,i,nt
CCCCn1c(C)cc2c(c1=O)C1O[C@](c3ccsc3)(Cc3ccccc31)O2,i[5.75 µM],nt,i,nt,nt,?
C/C(CC(=O)Nc1ccc(Cl)cc1Cl)=N\NC(=O)C(=O)N1CCCC1,i,?,nt,i,i,i
CSc1ccc(/C=C(\C#N)C(=O)NC2CCCCC2C)cc1 (stereo unspecified),?,?,i,i,i,?
CCOc1ccc(-c2cc(C(=O)N/N=C(\C)c3cccnc3)c3ccccc3n2)c(OCC)c1,?,?,i,i,i,13µM
COc1ccccc1C(CNC(=O)c1oc2ccccc2c1C)N1CCCC1 (stereo unspecified),13µM,i,nt,i,i,?
COc1cc2c(cc1OC)C(c1ccc(-c3ccc(Cl)c(Cl)c3)o1)=NCC2,?,13µM,i,i,?,nt
O=C(Nc1ccc(N2CCOCC2)cc1)C1CC(=O)N(c2ccc(F)cc2)C1 (stereo unspecified),10µM,i,i,i,i,i
COC(=O)C1=C(C)NC(C)=C(C(=O)OCC2CCCO2)C1c1cccc(Br)c1 (stereo unspecified),?,i,i,i,i,9.3µM
CCc1ccc(NC(=O)c2cnc3scc(C)n3c2=O)cc1,i,i,i,i,i,i
SMILES,Pf growth 96h,HCV inh,NS1 function inh,VACV mCherry inh,VACV Venus inh,Pf growth 48h
O=[N+]([O-])c1cccc(-c2nc(Oc3ccc(Cl)cc3)c3ccccc3n2)c1,i,i,i,nt,nt,i
CCOc1ccccc1CNCCSc1nnnn1C,nt,nt,nt,i,i,nt
CCn1nc(C(=O)Nc2cccc(S(=O)(=O)N3CCCC3)c2)c2ccccc2c1=O,?,?,nt,nt,nt,13µM
CC1(C)Cc2cccc(OCC(=O)N3CCN(c4ccccc4Cl)CC3)c2O1,?,?,nt,i,i,?
O=C(c1cc(-c2ccc3c(c2)OCO3)on1)N1CCCCC1,13µM,?,i,i,i,i
NS(=O)(=O)c1ccc(CNC(=S)NC2CCCC2)cc1,13µM,i,i,i,i,i

# Screening results: PubChem, National Center for Advancing Translational Sciences (NCATS)
